An excerpt weighted towards active compounds, which were near 1% of everything screened.
gsp agonist: qHTS for Agonist of gsp, the Etiologic Mutation Responsible for Fibrous Dysplasia/McCune-Albright Syndrome: qHTS | gsp mutant cells, cAMP HTRF, 30 min | Potency, µM (doses to about 76.9 µM), for inactives: at the top dose activation (cAMP increase), most hits filed as activators | 340,000 tested, 0.13% active | AID 624287, 2012; active = well fitted activation curve with a large enough effect; inconclusive = small, poorly fitted or top-dose-only effect, or another doubt; inactive = no such curve, though single readings can be large or run the other way; cell line not stated here;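 also: phosphodiesterase inhibitor Ro 20-1724 added with compounds to block cAMP breakdown; potency is read from the fitted curve at half-maximal effect; nearly all actives have a fitted effect of over 60% in size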
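Cells stably selected in G418 were plated at 2000/well, grown 16-24 hr, then given compounds in DMSO with the PDE inhibitor […] (300 uM solution added) for 30 min at 37C; cAMP was read by HTRF.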
RXFP1 antag: qHTS Assay for Antagonists of the Relaxin Receptor RXFP1 | Relaxin receptor 1 (Homo sapiens), Q9HBX9 | HEK293-RXFP1, relaxin-stimulated cAMP HTRF, 30 min; stronger effect = lower value | activity change, negative = inhibition, % at 57.5 µM | 350,000 tested, 0.59% active;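 active = activity change of -60% or lower, but not beyond a set lower limit; inconclusive = change between -60% and -40%, or beyond the set limit; inactive = change above -40%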; also: % is scaled to controls: 0 for no effect and ±100 for the full control effect
Target sequence (Q9HBX9 whole entry, looked up): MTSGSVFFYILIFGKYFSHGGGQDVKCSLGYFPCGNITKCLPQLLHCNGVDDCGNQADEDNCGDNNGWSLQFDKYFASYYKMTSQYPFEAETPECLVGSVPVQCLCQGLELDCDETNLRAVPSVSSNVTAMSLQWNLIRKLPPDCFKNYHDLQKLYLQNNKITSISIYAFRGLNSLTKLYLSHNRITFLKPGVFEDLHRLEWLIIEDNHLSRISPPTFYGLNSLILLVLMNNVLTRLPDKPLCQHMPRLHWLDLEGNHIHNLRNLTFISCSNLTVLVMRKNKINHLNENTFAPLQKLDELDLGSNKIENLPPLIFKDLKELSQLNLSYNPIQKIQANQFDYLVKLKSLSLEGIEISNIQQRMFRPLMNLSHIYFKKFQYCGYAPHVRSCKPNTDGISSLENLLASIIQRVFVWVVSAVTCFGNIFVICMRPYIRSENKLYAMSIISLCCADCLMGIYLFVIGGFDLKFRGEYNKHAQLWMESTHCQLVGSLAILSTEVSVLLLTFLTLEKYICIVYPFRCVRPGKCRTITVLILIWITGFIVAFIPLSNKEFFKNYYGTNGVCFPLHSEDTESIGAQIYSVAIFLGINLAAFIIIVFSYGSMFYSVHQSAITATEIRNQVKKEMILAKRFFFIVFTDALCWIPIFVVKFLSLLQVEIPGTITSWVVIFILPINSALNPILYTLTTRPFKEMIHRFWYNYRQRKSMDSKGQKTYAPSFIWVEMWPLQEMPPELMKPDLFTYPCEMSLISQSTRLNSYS
gsp antag: qHTS for Antagonists of gsp, the Etiologic Mutation Responsible for Fibrous Dysplasia/McCune-Albright Syndrome: qHTS | gsp-mutant cells, cAMP HTRF, 30 min | Potency, µM (highest dose often 76.9 µM), without a hit: at the highest dose activity change, negative = inhibition, usual class: inhibitors | 340,000 tested, 0.4% active; calls by dose curve; cell line not stated here;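 also: intracellular cAMP measured with PDE inhibitor Ro 20-1724 present during compound exposure; potency is read from the fitted curve at half-maximal effect; % is scaled to controls: 0 for no effect and ±100 for the full control effect; nearly all actives have a fitted effect of over 65% in size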
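G418-selected cells were plated in DMEM/10% FBS for 16-24 h at 37C, then treated with compounds plus the PDE inhibitor […] (300 uM solution added) for 30 min at 37C. Intracellular cAMP was measured by HTRF after 30 min lysis at room temperature.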
TSHR antag: Antagonists of the Thyroid Stimulating Hormone Receptor: HTS campaign; Thyrotropin receptor (Homo sapiens), P16473; TSHR-expressing cells, TSH-stimulated cAMP HTRF, 2 h; stronger effect = lower value; activity change, negative = inhibition, % at 11.5 µM; 330,000 tested, 0.2% active; AID 504810, 2011;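 active = activity change below a set negative limit, meaning inhibition stronger than a set level, cut at about -70% in these data; inconclusive = activity change between two set negative limits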; also: % is scaled to controls: 0 for no effect and ±100 for the full control effect
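Antagonism was scored as loss of TSH-driven cAMP in TSHR cells, stimulated with 4nM TSH (EC80) for 2 hours at 37 deg C and detected by homogeneous HTRF competition immunoassay.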
RXFP1 ag: qHTS Assay for Agonists of the Relaxin Receptor RXFP1; HEK293T-RXFP1 cAMP TR-FRET, 30 min; response scale: percent of porcine relaxin response, buffer zero; 370,000 tested, 0.3% active; Relaxin receptor 1 (Homo sapiens), Q9HBX9; Potency, µM (doses to about 57.5 µM), without a hit: at the highest dose activation, usual class: activators; active = well fitted activation curve with a large enough effect; inconclusive = small, poorly fitted or top-dose-only effect; also: potency is read from the fitted curve at half-maximal effect; % is scaled to controls: 0 for no effect and ±100 for the full control effect; nearly all actives have a fitted effect of over 60% in size
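Agonist response is measured as cAMP accumulation in an RXFP1-transfected HEK293T line under PDE4 inhibition. Values are scaled between buffer-only and 29 nM porcine relaxin, and EC50s come from standard Hill equation fits.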
Numbers without * were called inactive; ? = inconclusive; · = not tested or not shown; [ ] = remark or other dose.

SMILES | gsp agonist | RXFP1 antag | gsp antag | TSHR antag | RXFP1 ag
COc1ccc(NC(=O)CSc2nc(O)cc(=O)n2-c2ccc(OC)cc2)cc1 | ? | -78* | ? | -13 | 2%
CCCCNC(=O)c1cc(-c2ccc(OC)cc2)nc2n[nH]c(-c3cccc([N+](=O)[O-])c3)c12 | · | -8 | · | · | 3%
Cc1ccc(C)n1-c1nnc(N2CCC(C(=O)Nc3ccccc3Br)CC2)s1 | · | -4 | · | · | 2%
CCCn1c2ccccc2c2cnn(CC(=O)NCC3CCN(Cc4ccc(F)cc4)CC3)c(=O)c21 | · | -7 | · | · | 7%
CCOc1ccc(NC(=O)Cc2coc3ccc(C)cc23)cc1 | · | -9 | · | · | 2%
Cc1ccc(N(C(=O)c2cccc(C)c2)S(=O)(=O)c2ccc(Cl)cc2)cc1 | · | -20 | · | · | 1%
Cc1ccccc1N1CC(C(=O)Nc2nnc(SCCN3CCOCC3)s2)CC1=O (stereo not given) | ? | 4 | 32µM* | 8 | 0%
c1ccc2[nH]c(CSc3ncnc4c3oc3ccccc34)nc2c1 | 31% | -14 | 34% | 51 | 25µM*
O=C(CCS(=O)(=O)c1ccc(F)cc1)Nc1nc(-c2ccccn2)cs1 | 16% | -25 | 6% | -110* | -2%
Cc1ccc(-n2ncc3c(NCCCc4ccccc4)ncnc32)cc1 | · | -15 | · | · | 28%
CC(C)c1ccc(S(=O)(=O)c2cnc(SCC(=O)Nc3cccc(C(F)(F)F)c3)nc2N)cc1 | · | · | · | · | 2%
COc1ccc(-c2nc3sc(CCNS(=O)(=O)c4ccccc4)c(C)n3n2)cc1 | · | -7 | · | · | 4%
O=C(Nc1ccc(N2CCN(C(=O)c3ccco3)CC2)c(Cl)c1)c1cc2ccccc2o1 | -9% | -5 | ? | ? | 3%
CCN1CCN(c2ccc(S(=O)(=O)N3CCOCC3)cc2NC(=O)c2ccc(C(F)(F)F)cc2)CC1 | 9%[15.4 µM] | -1 | -2% | -3 | 1%
O=c1[nH]c2sc3c(c2c2nncn12)CCCC3 | 0% | 4 | 35µM* | 15 | 0%
CCc1ccc(NC(=O)Cn2cc(S(=O)(=O)c3ccc(F)cc3)c(=O)c3cc(OC)ccc32)cc1 | · | · | · | · | 9%
Clc1ccc2[nH]c3c(N4CCC5(CC4)OCCO5)ncnc3c2c1 | 9% | -11 | 35µM* | -21 | 4%
CC(C)CCn1c2ccccc2c2cc(CC(N)=O)ccc21 | 2% | -72* | 1% | -7 | 0%
O=C(CCS(=O)(=O)c1nc(-c2cccs2)cc(C(F)(F)F)n1)Nc1cc(Br)ccc1O | · | -116* | · | · | 6%
O=C(Nc1cc(F)ccc1F)N1CCN(c2ccnc3cc(Cl)ccc23)CC1 | -44% | · | ? | -13 | 7%
COc1ccc2cc(C#N)c(N3CCN(C(=O)c4ccccc4C)CC3)nc2c1 | -22% | 10 | 40µM* | 9 | -2%
CC(=O)N1CCc2cc(CNS(=O)(=O)c3cccs3)ccc21 | · | 14 | · | · | -1%
Cc1ccc(Cl)cc1N1CCN(C(=O)c2cnc(N3CCOCC3)c3ccccc23)CC1 | · | -82* | · | · | -1%
COc1ccc(CCC(=O)NCc2ccccc2OC)cc1 | ? | 12 | 3.2µM* | 3 | 3%
COc1cc(-c2n[nH]c(=S)n2-c2ccc(C)cc2)cc(OC)c1OC | 14µM* | -14 | -8% | 9 | -1%
COc1ccc(-c2[nH]c(-c3ccc(O)cc3)nc2-c2ccccc2)cc1 | · | ? | · | · | 0%
CC(C)Oc1ccc(Br)cc1/C=N\NC(N)=S | ? | -65* | 4% | 13 | 0%
CC(C)(C)[C@H](NC(=O)c1ccc(N)c(Cl)c1)C(=O)N1CCC[C@H]1C(=O)N[C@H](C#N)Cc1nn[nH]n1 | · | · | · | -10 | 0%
O=C1CC(N2CCC(c3nc4ccccc4s3)CC2)C(=O)N1Cc1ccccc1 (stereo not given) | 6% | -15 | 35µM* | -14 | 1%

Screening results from PubChem.
